Measured values as given in PubChem BioAssay (Tox21).
Inconclusive results are not listed. Active and inactive are the calls of the source. Unless noted, calls follow the shape of the dose curve; as a rule, active = well fitted curve in the direction sought with a large enough effect in the repeat runs; inconclusive = weak or mixed curves; inactive = no such curve, though single readings can be large; an effect the other way counts as inactive or inconclusive.

Experiments:
[1] = qHTS assay for small molecule agonists of the p53 signaling pathway (AID 651631; calls by dose curve; also: nearly all actives have a fitted effect of over 15% in size)
Method in brief: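 Quantitative high-throughput format: 4,000 p53RE-bla HCT-116 cells/well, 5 h pre-incubation, 16 h compound exposure at 37 °C, 2 h room-temperature substrate step, fluorescence intensity measured.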

[2] = qHTS assay for small molecules that induce genotoxicity in human embryonic kidney cells expressing luciferase-tagged ATAD5 (AID 651632); also: nearly all actives have a fitted effect of over 15% in size
Method in brief: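 Concentration-response screen for ATAD5 upregulation in HEK293T luciferase reporter cells; 16 hr treatment at 37C, then luminescence after 30 min with Amplite at room temperature.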

[3] = qHTS assay for small molecule agonists of the p53 signaling pathway - cell viability (AID 651633; calls by dose curve;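 also: p53RE-bla HCT reporter cells with a stable beta-lactamase p53 reporter; series mostly up to about 83 µM; nearly all actives have a fitted effect of over 30% in size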)
Method in brief: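 Viability counter-read: CellTiter-Glo luminescence (30 min, room temperature) in the same p53RE-bla plates. These plates had been exposed to compounds for 16 h at 37 C.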

[4] = qHTS assay for small molecules that induce genotoxicity in human embryonic kidney cells expressing luciferase-tagged ATAD5 - cell viability (AID 651634; calls by dose curve; also: nearly all actives have a fitted effect of over 25% in size)
Method in brief: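 15.5 hr compound or vehicle exposure of HEK293T cells expressing luciferase-tagged ATAD5 at 37C; live-cell protease activity is read by fluorescence after 30 min of CellTiter-Fluor.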

[5] = qHTS assay for small molecule disruptors of the mitochondrial membrane potential - cell viability (AID 720634; calls by dose curve;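 also: human HepG2 liver cancer cells; series mostly up to about 83 µM; nearly all actives have a fitted effect of over 20% in size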)
Method in brief: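 In this qHTS format, HepG2 cells plated overnight were pinned with compound, incubated 1 hr, and assayed for ATP luminescence with CellTiter-Glo after m-MPI dye addition.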

[6] = qHTS assay for small molecule disruptors of the mitochondrial membrane potential (AID 720635); also: potency is read from the fitted curve at half-maximal effect
Method in brief: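 Mitochondrial membrane potential tracked with Mito-MPS dye, red aggregates (ex 540/em 590 nm) against green monomers (ex 490/em 535 nm). Compound treatment 1 hr at 37C, dye 30 min in HepG2.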

[7] = qHTS assay to test for compound auto fluorescence at 590 nm (red) in HepG2 cells (AID 720674)
Method in brief: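 We screened compounds on adherent HepG2 cells, incubating them for an hour at 37 C in 5% CO2 before reading emission at 590 nm under 540 nm excitation; values reflect equivalence to Rose Bengal sodium fluorescence.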

[8] = qHTS assay to test for compound auto fluorescence at 535 nm (green) in HepG2 cells (AID 720675)
[9] = qHTS assay to test for compound auto fluorescence at 460 nm (blue) in HEK293 cells (AID 720678)
Method in brief: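 Blue read-out at excitation 405 nm and emission 460 nm follows overnight compound exposure of HEK293 cells at 37C in 5% CO2. Activity is given as auto fluorescence equivalency to triamterene.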

[10] = qHTS assay to test for compound auto fluorescence at 590 nm (red) in HEK293 cells (AID 720679)
Method in brief: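 Red channel, Ex/Em 540/590nm; signal expressed as equivalency to Rose Bengal sodium. HEK293, 2,000 cells/well, 10% dialyzed FBS; 23 nL compound pinned after 4-5 hr attachment; overnight 37C/5% CO2 before reading.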

[11] = qHTS assay to test for compound auto fluorescence at 535 nm (green) in HEK293 cells (AID 720680)
[12] = qHTS assay to test for compound auto fluorescence at 460 nm (blue) in HEK293 cell free culture (AID 720681)
Method in brief: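 Blue fluorescence (Ex 405/Em 460 nm, triamterene-equivalent) was read immediately after pin transfer of compound or DMSO into medium (DMEM, 10% FBS) without cells.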

[13] = qHTS assay to test for compound auto fluorescence at 535 nm (green) in HEK293 cell free culture (AID 720682)
Method in brief: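 Measurement is a direct plate read of green fluorescence (485 nm in, 535 nm out) after compound addition to serum-supplemented DMEM lacking cells, with fluorescein used to express intensities.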

[14] = qHTS assay to test for compound auto fluorescence at 590 nm (red) in HEK293 cell free culture (AID 720683)
Method in brief: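 Red-channel autofluorescence of compounds in culture medium (DMEM, 10% FBS), no cells, measured at 540/590 nm. Rose Bengal sodium is the reference fluorophore for equivalence.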

[15] = qHTS assay to test for compound auto fluorescence at 590 nm (red) in HepG2 cell free culture (AID 720684)
Method in brief: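 No cells present: MEM + 10% FBS only. Compound pinned in, red label read (540/590 nm). Activity = fluorescence equivalent to Rose Bengal sodium.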

[16] = qHTS assay to test for compound auto fluorescence at 460 nm (blue) in HepG2 cell free culture (AID 720685)
Method in brief: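 Cell-free plates of MEM plus 10% FBS received 23 nL compound or DMSO vehicle; blue-channel (405/460 nm) intensity scored against triamterene as reference fluorophore.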

[17] = qHTS assay to test for compound auto fluorescence at 535 nm (green) in HepG2 cell free culture (AID 720686)
[18] = qHTS assay to test for compound auto fluorescence at 460 nm (blue) in HepG2 cells (AID 720687)
Method in brief: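 Blue-channel autofluorescence (Ex/Em 405/460 nm, triamterene-equivalent) was measured after 1 hr compound exposure at 37 C, 5% CO2. Cells were HepG2, plated overnight at 37 C in MEM plus 10% FBS.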

[19] = biological target: Glucocorticoid receptor (Homo sapiens) (UniProt P04150); assay: qHTS assay to identify small molecule agonists of the glucocorticoid receptor (GR) signaling pathway (AID 720691; active = well fitted activation curve with a large enough effect in the signal ratio in the repeat runs, not every such curve was filed as active; the % refers to the signal ratio)
Glucocorticoid receptor (Homo sapiens), sequence (P04150 whole entry, looked up): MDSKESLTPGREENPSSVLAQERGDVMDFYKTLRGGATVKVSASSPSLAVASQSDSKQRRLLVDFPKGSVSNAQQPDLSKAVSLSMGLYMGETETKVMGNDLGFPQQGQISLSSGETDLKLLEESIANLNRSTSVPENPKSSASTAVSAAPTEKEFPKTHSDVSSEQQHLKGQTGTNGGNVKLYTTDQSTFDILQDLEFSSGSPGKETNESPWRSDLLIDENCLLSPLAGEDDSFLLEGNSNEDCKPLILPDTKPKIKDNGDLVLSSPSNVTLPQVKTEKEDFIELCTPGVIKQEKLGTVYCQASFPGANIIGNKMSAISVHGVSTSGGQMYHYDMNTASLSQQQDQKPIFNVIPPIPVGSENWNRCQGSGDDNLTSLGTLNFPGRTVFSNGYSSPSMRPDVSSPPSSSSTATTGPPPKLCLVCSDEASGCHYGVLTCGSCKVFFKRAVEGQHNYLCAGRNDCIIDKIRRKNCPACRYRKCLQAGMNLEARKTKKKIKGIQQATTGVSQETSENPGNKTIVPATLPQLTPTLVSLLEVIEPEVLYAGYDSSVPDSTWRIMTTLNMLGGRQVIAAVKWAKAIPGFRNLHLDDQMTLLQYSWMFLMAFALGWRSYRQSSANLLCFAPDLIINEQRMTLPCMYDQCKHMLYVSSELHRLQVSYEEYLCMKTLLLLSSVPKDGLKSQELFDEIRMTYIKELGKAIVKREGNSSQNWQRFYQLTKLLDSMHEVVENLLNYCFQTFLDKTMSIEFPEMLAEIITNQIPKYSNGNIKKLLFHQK
Method in brief: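 Measures GR pathway activation through a GRE-beta-lactamase reporter stably integrated in HeLa cells, with 18 h compound treatment at 37 C and fluorescence detection using a FRET substrate.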

[20] = biological target: Glucocorticoid receptor (Homo sapiens) (UniProt P04150); assay: qHTS assay to identify small molecule antagonists of the glucocorticoid receptor (GR) signaling pathway (AID 720692; active = well fitted inhibition curve with a large enough effect in the signal ratio in the repeat runs, not every such curve was filed as active; the % refers to the signal ratio)
Method in brief: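 Tox21 10K library screened in concentration-response for blockade of dexamethasone (5 nM final)-induced GRE-bla reporter activity in HeLa cells; 18 h treatment, fluorescence read.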
% is scaled to controls: 0 for no effect and ±100 for the full control effect.

OCCN1C[C@H](O)[C@@H](O)[C@H](O)[C@H]1CO
inactive: Potency [1] | Potency [2] | Potency [3] | Potency [4] | Potency [5] | Potency [6] | outcome [7] | outcome [8] | Potency [9] | outcome [10] | outcome [11] | Potency [12] | outcome [13] | outcome [14] | outcome [15] | Potency [16] | outcome [17] | Potency [18] | Potency [19] | Potency [20]

NC1CCN(c2cccc(Cl)n2)CC1
inactive: Potency [1] | Potency [2] | Potency [3] | Potency [4] | Potency [5] | Potency [6] | outcome [7] | outcome [8] | Potency [9] | outcome [10] | outcome [11] | Potency [12] | outcome [13] | outcome [14] | outcome [15] | Potency [16] | outcome [17] | Potency [18] | Potency [19] | Potency [20]

C=C(C)C1CC=C(C)C(O)C1 (stereo not drawn)
inactive: Potency [1] | Potency [2] | Potency [3] | Potency [4] | Potency [5] | Potency [6] | outcome [7] | outcome [8] | Potency [9] | outcome [10] | outcome [11] | Potency [12] | outcome [13] | outcome [14] | outcome [15] | Potency [16] | outcome [17] | Potency [18] | Potency [19]

CC12CCC(CC1=O)C2(C)C (stereo not drawn)
inactive: Potency [1] | Potency [2] | Potency [3] | Potency [4] | Potency [5] | Potency [6] | outcome [7] | outcome [8] | Potency [9] | outcome [10] | outcome [11] | Potency [12] | outcome [13] | outcome [14] | outcome [15] | Potency [16] | outcome [17] | Potency [18] | Potency [19] | Potency [20]

CO[Si](CCCNCCC[Si](OC)(OC)OC)(OC)OC
inactive: Potency [1] | Potency [2] | Potency [3] | Potency [4] | Potency [5] | Potency [6] | outcome [7] | outcome [8] | Potency [9] | outcome [10] | outcome [11] | Potency [12] | outcome [13] | outcome [14] | outcome [15] | Potency [16] | outcome [17] | Potency [18] | Potency [19] | Potency [20]

O=[N+]([O-])c1ccc(Oc2ccc([N+](=O)[O-])cc2)cc1
active: Potency [6] 5.57 µM
inactive: Potency [1] | Potency [2] | Potency [3] | Potency [4] | Potency [5] | outcome [7] | outcome [8] | Potency [9] | outcome [10] | outcome [11] | Potency [12] | outcome [13] | outcome [14] | outcome [15] | Potency [16] | outcome [17] | Potency [18]

CCC(C(=O)NC(N)=O)c1ccccc1 (stereo not drawn)
inactive: Potency [1] | Potency [2] | Potency [3] | Potency [4] | Potency [5] | Potency [6] | outcome [7] | outcome [8] | Potency [9] | outcome [10] | outcome [11] | Potency [12] | outcome [13] | outcome [14] | outcome [15] | Potency [16] | outcome [17] | Potency [18] | Potency [19] | Potency [20]

CCCCCCC(CCCCCCCCCCC(=O)OCC(COC(C)=O)OC(C)=O)OC(C)=O (stereo not drawn)
inactive: Potency [1] | Potency [2] | Potency [3] | Potency [4] | Potency [5] | Potency [6] | outcome [7] | outcome [8] | Potency [9] | outcome [10] | outcome [11] | Potency [12] | outcome [13] | outcome [14] | outcome [15] | Potency [16] | outcome [17] | Potency [18] | Potency [19]

CCC(=O)/C=C/c1ccc(OC)cc1
inactive: Potency [1] | Potency [2] | Potency [3] | Potency [4] | Potency [5] | Potency [6] | outcome [7] | outcome [8] | Potency [9] | outcome [10] | outcome [11] | Potency [12] | outcome [13] | outcome [14] | outcome [15] | Potency [16] | outcome [17] | Potency [18] | Potency [19]

O=C1C(CCS(=O)c2ccccc2)C(=O)N(c2ccccc2)N1c1ccccc1 (stereo not drawn)
inactive: Potency [1] | Potency [2] | Potency [3] | Potency [4] | Potency [5] | Potency [6] | fluorescence, relative to Rose Bengal [7] -0.0311% [at 18.6 µM] | fluorescence, % of fluorescein control [8] -0.114% [at 18.6 µM] | fluorescence, % of triamterene [9] -0.0077% [at 18.6 µM] | fluorescence, % of fluorescent control [10] 0.179% [at 18.6 µM] | fluorescence, % of fluorescein [11] -0.11% [at 18.6 µM] | fluorescence, % of fluorescent control [12] 0.0823% [at 18.6 µM] | activity change [13] 0.112% [at 18.6 µM] | fluorescence, % of fluorescent control [14] 0.107% [at 18.6 µM] | fluorescence, % of Rose Bengal [15] -0.0469% [at 18.6 µM] | fluorescence, % of fluorescent control [16] -0.0192% [at 18.6 µM] | fluorescence, % of fluorescein control [17] -0.0165% [at 18.6 µM] | fluorescence, % of fluorescent control [18] -0.182% [at 18.6 µM] | Potency [19] | Potency [20]

CC(=O)NC(Cc1ccccc1)C(=O)O (stereo not drawn)
inactive: Potency [1] | Potency [2] | Potency [3] | Potency [4] | Potency [5] | Potency [6] | outcome [7] | outcome [8] | Potency [9] | outcome [10] | outcome [11] | Potency [12] | outcome [13] | outcome [14] | outcome [15] | Potency [16] | outcome [17] | Potency [18] | Potency [19] | Potency [20]

CC(C)[N+](C)(C)CC(O)COc1cccc2ccccc12 (stereo not drawn)
inactive: Potency [1] | Potency [2] | Potency [3] | Potency [4] | Potency [5] | Potency [6] | outcome [7] | outcome [8] | Potency [9] | outcome [10] | outcome [11] | Potency [12] | outcome [13] | outcome [14] | outcome [15] | Potency [16] | outcome [17] | Potency [18] | Potency [19] | Potency [20]

N[C@@H](CS)C(=O)O
inactive: Potency [1] | Potency [2] | Potency [3] | Potency [4] | Potency [5] | outcome [7] | outcome [8] | Potency [9] | outcome [10] | outcome [11] | Potency [12] | outcome [13] | outcome [14] | outcome [15] | Potency [16] | outcome [17] | Potency [18]
active: Potency [6] 27.7 µM
